Rows were chosen to be rich in hits. Some 19% of all compounds tested hit in one or more screens of this group.
KB-3-1 cytotox – qHTS assay for MDR1-selective chemotherapeutics: Primary screen using the parental adenocarcinoma cell KB-3-1; KB-3-1 viability, CellTiter-Glo ATP luminescence, 72 h; Potency, µM (doses to about 46.1 µM), actives largely listed as cytotoxic; AID 1347075, 2019; hit rate 1.4% among 400,000; further: nearly all actives have a fitted effect of over 60% in size
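Screening of KB-3-1 cells (DMEM, 10% FBS, phenol-red free) ran from lowest to highest compound concentration; after 72 h at 37 °C viability was read luminescently and curves fitted.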
KB-V1 cytotox – qHTS assay for MDR1-selective chemotherapeutics: Primary screen using the drug-selected MDR subline cells KB-V1; Potency, µM (doses to about 46.1 µM), hits mostly cytotoxic; KB-V1 MDR cells viability, CellTiter-Glo, 72 h; hit rate 3.4% among 400,000; further: nearly all actives have a fitted effect of over 60% in size
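Drug-selected KB-V1 cells, grown in DMEM lacking phenol red with 10% FBS, receive compound titrations; after three days at 37 degrees C, surviving cell ATP is quantified by CellTiter-Glo luminescence and responses normalized and curve-fitted.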
HT1080-NT tox – qHTS for induction of synthetic lethality in tumor cells producing 2HG: qHTS for the HT-1080-NT fibrosarcoma cell line; Potency, µM (titrated, usually from 46.1 µM), without a hit: at the top dose activity, negative = less viability, actives largely listed as cytotoxic; AID 686970, 2013; hit rate 1.6% among 360,000; HT-1080-NT fibrosarcoma viability, CellTiter-Glo ATP luminescence, 48 h;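 further: NT is the 2HG producing partner of a matched IDH1 knockdown line; 0% = DMSO-treated cells and -100% = media-only wells without cells; nearly all actives have a fitted effect of over 55% in size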
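Fibrosarcoma NT cells, 750 per well in 5% FBS RPMI, were exposed to compound for 48 hours. Viability: CellTiter-Glo luminescence.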
DT40 TDP1 CPT – qHTS for Inhibitors of human tyrosyl-DNA phosphodiesterase 1 (TDP1): qHTS in cells in presence of CPT; Potency, µM (titrated, usually from 46.2 µM), without a hit: top-dose activity change, negative = growth inhibition, most hits filed as inhibitors; chicken DT40 Tdp1-/-;hTDP1 cells + 20 nM CPT, ATP luminescence, 48 h; hit rate 12% among 420,000; AID 686979, 2013; further: nearly all actives have a fitted effect of over 55% in size
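Chicken DT40 Tdp1-/- cells stably complemented with human TDP1 were seeded at 400 cells/well in medium containing 20 nM camptothecin, exposed to pin-transferred compounds, and grown at 37 °C for at least 48 hr. Viability was read as ATP luminescence.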
DT40 TDP1 no CPT – qHTS for Inhibitors of human tyrosyl-DNA phosphodiesterase 1 (TDP1): qHTS in cells in absence of CPT. DT40 Tdp1-/- hTDP1 cells, no CPT, ATP luminescence, 48 h. Potency, µM (titrated, usually from 46.2 µM), without a hit: top-dose activity change, negative = growth inhibition, actives largely listed as inhibitors. hit rate 15% among 420,000. AID 686978, 2013; further: nearly all actives have a fitted effect of over 55% in size
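A cellular qHTS used chicken DT40 cells lacking endogenous Tdp1 but carrying stably transfected human TDP1. Compounds were applied without camptothecin, and cell growth kinetics were judged by ATP-dependent luminescence after ≥48 hr.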
HT1080 IDH1KD tx – qHTS for induction of synthetic lethality in tumor cells producing 2HG: qHTS for the HT-1080-IDH1KD cell line; HT-1080 IDH1 knockdown viability, ATP luminescence, 48 h; Potency, µM (doses to about 46.1 µM), for the others: at the highest dose activity, negative = toxicity, usual class: cytotoxic; hit rate 2% among 360,000;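 further: 0% = DMSO wells and -100% = cell-free medium wells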
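Knockdown cells (IDH1KD HT-1080) received compounds 2 h after plating at 750 cells/well and were kept 48 h at 37 °C in 5% FBS RPMI. A CellTiter-Glo luminescence read gave % activity for curve fitting.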
An asterisk follows results filed as active; i = inactive; u = inconclusive; x = no result shown; [ ] = remark or other dose. The call rests on the fitted dose curve; in most records, active means well fitted curve in the direction sought with a large enough effect; inconclusive means small, poorly fitted or top-dose-only effect, or another doubt; inactive means no such curve, though single readings can be large; an effect the other way counts as inactive or inconclusive. Unless noted, on the % scale 0 is the no-effect control and ±100 the full control effect; potency means the concentration at half of the fitted maximal effect.

SMILES | KB-3-1 cytotox | KB-V1 cytotox | HT1080-NT tox | DT40 TDP1 CPT | DT40 TDP1 no CPT | HT1080 IDH1KD tx
O=C(O)CC(Cc1ccc(Br)cc1)C(=O)Nc1ccccc1 (stereo not drawn) | i | i | 10% | 18% | -14% | 14%
CN(Cc1ccccc1)C(=O)Cn1nnc(-c2ccccc2)c1COc1ccc2ccccc2c1 | u | i | -23% | 23µM* | 18µM* | -10%
COc1ccccc1-c1sc2ccccc2c1-c1ccc(OCCN2CCCCC2)cc1 | i | i | u | 18µM* | 15µM* | u
Cc1noc(C)c1C(=O)N1CCC1(C)C(=O)NS(=O)(=O)c1ccccc1Cl (stereo not drawn) | i | i | 19% | -9% | 4% | 10%
Cn1c(N)c(C(=O)COC(=O)c2cccc(S(=O)(=O)N3CCCCC3)c2)c(=O)n(C)c1=O | i | i | -1% | -3% | -30% | -4%
CCOc1cccc2cc(-c3csc(NC(=O)CCC(=O)NCCN4CCCCC4C)n3)c(=O)oc12 (stereo not drawn) | i | i | -13% | -4% | u | -8%
CC(=O)Nc1cccc(NC(=O)CSc2ncc(C(=O)Nc3ccccc3)c(=O)n2C)c1 | i | i | u | 5.8µM* | 8.2µM* | u
O=C(Nc1ccc(-c2cc(C(F)(F)F)nn2-c2ccccc2)cc1)c1cccc(F)c1 | x | x | x | u | 5.2µM* | x
C[C@H]1COc2cc(N(C)CCO)ccc2S(=O)(=O)N1 | i | u | 19% | -1% | -1% | 6%
COC1=C(Nc2ccc(OC)cc2)C(=O)c2ccccc2C1=O | i | u | -6% | 29µM* | 15µM* | -15%
Cc1ccc(/C=C/c2onc(C)c2S(=O)(=O)N2CCC(C(=O)N(CCC(C)C)Cc3ccco3)CC2)cc1 | x | x | x | u | 16µM* | x
Cc1ccccc1NC(=S)N(C)Cc1cccs1 | i | u | -3% | -6% | -13% | -5%
O=C1[C@@H](Oc2ccccc2)[C@@H](c2ccncc2)N1c1ccccc1 | i | i | u | u | 18µM* | 21µM*
CCC(=O)N1c2ccccc2CC1C(=O)NCc1ccc(N(C)C)cc1 (stereo not drawn) | i | i | x | -8% | -20% | x
COc1cc(NC(=O)c2sc3nc4n(c(=O)c3c2C)CCCCC4)cc(OC)c1OC | i | i | x | u | u | x
C=CCOc1ccc(/C=N/O)cc1Cl | 12µM* | i | 5% | 1% | -22% | 11%
CC(=O)c1cccc(NC(=O)c2nc3ccccc3n(C)c2=O)c1 | u | u | x | 15µM* | 10µM* | x
COC(=O)CC1=C(C(=O)OC)C(c2cccs2)C(C#N)=C(N)O1 (stereo not drawn) | i | i | 9% | -19% | -1% | 11%
CCCCOc1ccc(S(=O)(=O)Nc2cccc(-c3ccc(N4CCOCC4)nn3)c2)cc1 | i | u | x | 21µM* | u | x
Cc1c(Cl)ccc2sc(N3CCN(C(=O)c4ccco4)CC3)nc12 | i | u | x | 15µM* | 12µM* | x
CCn1c(SCC(=O)N2CCc3ccccc3C2)nc2sc(C)c(C)c2c1=O | i | i | 10% | u | 21µM* | 4%
CCN(CC)C(=O)CSc1nc2ccc(NC(=O)CSc3nnc(COc4ccccc4C)n3C)cc2s1 | i | i | -17% | u | u | -28%
CCOc1ccc(OCCC(=O)OCC(=O)Nc2cc(OCC)c(N3CCOCC3)cc2OCC)cc1 | i | i | -12% | 18µM* | 26µM* | -10%
COc1cc(OC)c(OC)cc1/C=N/Nc1nc2ccccc2[nH]1 | i | i | 3% | 3% | -22% | 3%
Cc1cc(C)n2nc(-c3ccc(F)cc3)nc2n1 | i | i | 8% | -17% | -11% | -6%
SMILES | KB-3-1 cytotox | KB-V1 cytotox | HT1080-NT tox | DT40 TDP1 CPT | DT40 TDP1 no CPT | HT1080 IDH1KD tx
C/C(CC(=O)NCc1ccco1)=N\NC(=O)COc1ccc(Cl)cc1Cl | u | u | 21µM* | 18µM* | 21µM* | u
O=C(CN1CCN(c2ccccn2)CC1)Nc1ccc2ccccc2c1 | i | u | -17% | -21% | -28% | -15%
O=C(NCc1ccccc1)c1cc(C2CCCN(C(=O)CCc3ccccc3)C2)on1 (stereo not drawn) | i | i | -1% | -19% | u | -1%
COc1cc(Br)cc(/C=C/c2ccc3cccc(O)c3n2)c1OC | i | i | 4% | u | u | 0%
O=C(NCCCN1CCN(c2cccc(Cl)c2)CC1)c1ccc2nc(Cc3ccccc3)oc2c1 | 15µM* | u | x | 23µM* | 15µM* | x
CCN(Cc1ccccc1)S(=O)(=O)c1ccc2[nH]c3c(c2c1)CCCCC3 | i | i | x | x | x | x
CCC(C)(C)NC(=O)C(Sc1ccccc1)c1ccccc1 (stereo not drawn) | i | i | 0% | -17% | u | 8%
O=C(NC(c1ccccc1)c1ccc2ccccc2n1)C1CCN(Cc2ccc(Oc3ccccc3)cc2)CC1 (stereo not drawn) | i | i | u | u | u | 13µM*
COc1ccc(CNc2nc3c(c(=O)n(Cc4ccc(Cl)cc4)c(=O)n3C)n2C)cc1 | u | 16µM* | u | 18µM* | 23µM* | -30%
C=CCNC(=O)CSc1nc2ccccc2c(=O)n1CCc1ccc(OC)c(OC)c1 | i | u | 3% | u | u | -1%
CCOc1ccc(C(CC(=O)O)NC(=O)C(CC)c2ccccc2)cc1 (stereo not drawn) | i | u | 0% | 1% | 22% | 0%
CCOc1ccc(C(=O)Nc2ccc3nc(SCc4ccccc4)sc3c2)cc1 | i | i | x | 12µM* | 8.2µM* | x
O=C(c1sc2cc([N+](=O)[O-])ccc2c1Cl)N1CCCCC1 | i | i | -2% | -2% | u | 9%
CCCCN1C(=O)CC(SC2CC(=O)N(CCCC)C2=O)C1=O (stereo not drawn) | i | i | -3% | 16µM* | 5.8µM* | -3%
